{"source": "PubChem BioAssay AID686954", "about": "(Sanford-Burnham Center for Chemical Genomics, 2013)", "note": "Screen size: about 30,000 compounds; about 240 (0.8%) were called active.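 How the source made its calls: active means at 10 µM dose, at least 30% inhibition, measured as corrected fluorescence normalized to stimulator and neutral control wells; inactive means the rest.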 The sample as a whole holds a higher share of actives than the screen did. Peptide text beside a SMILES is read from it. * marks the point of attachment. Bz = O=C(c1ccccc1)*"}
{"molecular_target": "Protein artemis (Homo sapiens) (UniProt Q96SD1)", "sequence (Q96SD1 whole entry, looked up)": "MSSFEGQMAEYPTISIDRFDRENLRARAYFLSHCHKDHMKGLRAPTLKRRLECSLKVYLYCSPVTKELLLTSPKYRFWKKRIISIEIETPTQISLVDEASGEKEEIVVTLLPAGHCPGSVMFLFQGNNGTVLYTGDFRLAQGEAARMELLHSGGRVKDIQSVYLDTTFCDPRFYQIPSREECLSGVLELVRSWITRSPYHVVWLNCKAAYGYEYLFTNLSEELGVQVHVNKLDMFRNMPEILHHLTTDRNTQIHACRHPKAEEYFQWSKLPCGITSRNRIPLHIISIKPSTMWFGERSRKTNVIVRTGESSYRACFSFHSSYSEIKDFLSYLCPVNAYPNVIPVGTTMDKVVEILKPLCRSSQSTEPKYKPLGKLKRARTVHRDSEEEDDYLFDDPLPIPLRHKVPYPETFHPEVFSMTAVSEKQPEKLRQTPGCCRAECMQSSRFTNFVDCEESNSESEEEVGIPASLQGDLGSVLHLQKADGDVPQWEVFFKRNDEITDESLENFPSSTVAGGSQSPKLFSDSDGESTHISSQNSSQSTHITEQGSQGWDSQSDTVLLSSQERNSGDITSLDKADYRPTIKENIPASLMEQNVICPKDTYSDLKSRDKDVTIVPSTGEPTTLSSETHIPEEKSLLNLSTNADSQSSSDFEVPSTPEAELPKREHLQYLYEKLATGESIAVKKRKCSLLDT", "test": "Artemis endonuclease inhibitors, primary screen, biochemical, fluorescence intensity, FAM/BHQ-1 hairpin substrate (AID 686954)", "details": "recombinant Artemis, quenched FAM hairpin cleavage fluorescence; at 10 µM; active compounds read high"}
{"smiles": "O=C(Nc1nnc(SCc2ccccc2)s1)c1ccco1", "inhibition": "12.4% (inactive)"}
{"smiles": "COc1ccc(/C(O)=C2/C(=O)C(=O)N(c3nc(C)c(C)s3)C2c2ccco2)cc1", "note": "(configuration not stated)", "inhibition": "8.17% (inactive)"}
{"smiles": "CCCn1c(C)cc(C(=O)COC(=O)c2c(C)nn(-c3ccccc3)c2C)c1C", "inhibition": "10.5% (inactive)"}
{"smiles": "COCCCNCC(=O)Nc1sc(C)c(C)c1C(=O)OC", "inhibition": "8.99% (inactive)"}
{"smiles": "COc1ccc(-c2nc3ccccc3n2CCC(C)C)cc1OC", "inhibition": "7.4% (inactive)"}
{"smiles": "COc1ccc(CC(=O)Nc2nc3n(n2)C(c2ccccc2)CC(=O)N3)cc1OC", "note": "(configuration not stated)", "inhibition": "-12.5% (inactive)"}
{"smiles": "CC1CCc2c(c3ccccc3[nH]c2=O)O1", "note": "(configuration not stated)", "inhibition": "13.8% (inactive)"}
{"smiles": "CCOCC(=O)Nc1cc(OC)c(Cl)cc1OC", "inhibition": "-5.52% (inactive)"}
{"smiles": "Cc1ccc(Cn2c(C)nc3c(c2=O)c2nc4ccccc4nc2n3Cc2ccco2)cc1", "inhibition": "40.3% (active)"}
{"smiles": "O=C1CC(C(F)(F)C(F)(F)C(F)(F)C(F)(F)F)=Nc2ccccc2N1", "inhibition": "-10.2% (inactive)"}
{"smiles": "CCOc1cc(C(=S)N2CCOCC2)ccc1O", "inhibition": "44.1% (active)"}
{"smiles": "Cc1nnc(NC(=O)CCCOc2ccccc2)s1", "inhibition": "-2.98% (inactive)"}
{"smiles": "O=C(Nc1ccccc1Cl)O/N=C(/c1ccccc1)c1ccccn1", "inhibition": "6.79% (inactive)"}
{"smiles": "O=C(c1ccccc1Oc1ccccc1)N1CCN(c2ccc(F)cc2)CC1", "inhibition": "10.1% (inactive)"}
{"smiles": "O=C(NC(Cc1ccccc1)C(=O)N1CCCC1C(=O)O)c1ccccc1", "note": "(stereo not drawn) (Bz-Phe-Pro-OH; configuration not given here)", "inhibition": "3.37% (inactive)"}
{"smiles": "CC(C)(C)NS(=O)(=O)CC12CCC(CC1=O)C2(C)C", "note": "(configuration not stated)", "inhibition": "-3.02% (inactive)"}
{"smiles": "CCC(C)NC(=O)c1cc(Cl)ccc1OC", "note": "(configuration not stated)", "inhibition": "1.25% (inactive)"}
{"smiles": "Cc1ccc(OCCCC(=O)N2CCOCC2)c(C)c1", "inhibition": "-3.31% (inactive)"}
{"smiles": "C=CCn1c(N)cc(=O)nc1SCC(=O)Nc1cccc2ccccc12", "inhibition": "-2.38% (inactive)"}
{"smiles": "CCOC(=O)C1CCc2nc3ccccc3c(=O)n21", "note": "(configuration not stated)", "inhibition": "-9.86% (inactive)"}
{"smiles": "NC(=O)c1ccccc1NC(=O)c1ccccc1F", "inhibition": "3.21% (inactive)"}
{"smiles": "Cc1ccc(/C=N/NC(=O)C(NC(=O)c2ccccc2)c2n[nH]c(=O)c3ccccc23)cc1", "note": "(configuration not stated)", "inhibition": "10.5% (inactive)"}
{"smiles": "Cc1c(NC(=O)c2cc(-c3ccc(Cl)s3)nc3ccccc23)c(=O)n(-c2ccccc2)n1C", "inhibition": "11.2% (inactive)"}
{"smiles": "CC(C)NC(=O)C(=O)NCCCOC(C)C", "inhibition": "-3.28% (inactive)"}
{"smiles": "COc1ccc(-c2noc(-c3ccc(C)cc3)n2)cc1", "inhibition": "0.23% (inactive)"}
{"smiles": "O=C(Nc1ccc2c(c1)CCC2)c1cccc(S(=O)(=O)N2CCN(c3ccc(F)cc3)CC2)c1", "inhibition": "2.72% (inactive)"}
{"smiles": "Cc1ccc(OCC(=O)N/N=C/c2ccncc2)cc1", "inhibition": "-5.31% (inactive)"}
{"smiles": "CCOC(=O)Nc1sc(C(=O)N(C)C)c(C)c1C(=O)OCC", "inhibition": "7.1% (inactive)"}
{"smiles": "Cc1ccc(NC(=S)NC(=O)c2ccc(-c3ccccc3)cc2)c(C)c1", "inhibition": "8.05% (inactive)"}
{"smiles": "COC(=O)C(C(=O)Nc1cccc(C)n1)C1CCCCCC1", "note": "(configuration not stated)", "inhibition": "-2.41% (inactive)"}
{"smiles": "COc1cc(CNCc2cccs2)cc(Br)c1OC", "inhibition": "-2.14% (inactive)"}
{"smiles": "CSc1ccc(C#N)cc1NC(=O)c1ccc(Cl)cc1", "inhibition": "-3.87% (inactive)"}
{"smiles": "COc1cccc(CNc2nc3nc4c(c(=O)n3[nH]2)CCC4)c1", "inhibition": "-6.09% (inactive)"}
{"smiles": "CCOC(=O)C1=NNC2(c3ccc(Cl)cc3)C(=O)N(c3cc(C)cc(C)c3)C(=O)C12", "note": "(configuration not stated)", "inhibition": "1.03% (inactive)"}
{"smiles": "COc1ccc(-c2nn(-c3ccccc3)cc2C(=O)Nc2nccs2)cc1OC", "inhibition": "27.5% (inactive)"}
{"smiles": "COCCNCCOCCOc1cccc(OC)c1", "inhibition": "-0.71% (inactive)"}
{"smiles": "COc1ccc(/C(O)=C2/C(=O)C(=O)N(CC3CCCO3)C2c2ccc(OC)c(OC)c2)cc1", "note": "(configuration not stated)", "inhibition": "-5.65% (inactive)"}
{"smiles": "COc1ccc(CN2CCn3ncc(C(=O)Nc4ccc(Cl)cc4Cl)c3C2=O)cc1", "inhibition": "-5.33% (inactive)"}
{"smiles": "Cc1sc(NC(=O)C2C3CCC(O3)C2C(=O)O)c(C(=O)OC(C)C)c1-c1ccc(Cl)cc1", "note": "(configuration not stated)", "inhibition": "34% (active)"}
{"smiles": "O=C(Cn1c(-c2cscn2)nc2ccccc21)Nc1ccc(Cl)cc1", "inhibition": "6.18% (inactive)"}
{"smiles": "CCOC(=O)c1cc(C#N)c(N2CCCCC2)nc1-c1ccccc1", "inhibition": "1.24% (inactive)"}
{"smiles": "S=C(NCCC1=CCCCC1)Nc1ccccc1", "inhibition": "3.85% (inactive)"}
{"smiles": "O=C(COc1ccc2oc3c(c2c1)CCCC3)Nc1ccccn1", "inhibition": "-4.41% (inactive)"}
{"smiles": "CCCc1nc2sc3c(c2c(=O)n1NC(=O)CCCl)CCCC3", "inhibition": "-7.23% (inactive)"}
{"smiles": "COc1ccc(-c2cc(C(=O)n3cnc4ccccc43)c3ccccc3n2)cc1", "inhibition": "0.93% (inactive)"}
{"smiles": "Cc1cccc(NC(=S)Nc2ccc(Br)cc2)c1", "inhibition": "-9.18% (inactive)"}
{"smiles": "CC(=O)N1Cc2ccccc2CC1C(=O)O", "note": "(configuration not stated)", "inhibition": "-0.69% (inactive)"}
{"smiles": "CCCC1(C(=O)OCC)NC(c2ccc(N(C)C)cc2)C2C(=O)N(c3ccc4c(c3)OCCO4)C(=O)C21", "note": "(configuration not stated)", "inhibition": "-2.24% (inactive)"}
{"smiles": "NC(=O)COc1ccc(/C=N/NC(=O)C2CCCN2S(=O)(=O)c2ccc(Cl)cc2)cc1", "note": "(configuration not stated)", "inhibition": "0.47% (inactive)"}
{"smiles": "Cc1nn(Cc2ccccc2Cl)c(C)c1NC(=O)Cn1nc([N+](=O)[O-])c(Cl)c1C", "inhibition": "1.31% (inactive)"}
{"smiles": "Cc1cc(C)n(-c2nc(SCC(=O)N3CCCC3)c3c4c(sc3n2)CCCC4)n1", "inhibition": "40.1% (active)"}
{"smiles": "CNS(=O)(=O)c1cnccc1N1CCN(c2cccc(C)c2)CC1", "inhibition": "2.37% (inactive)"}
{"smiles": "CC(=O)c1ccc(Cc2ncc(C(F)(F)F)cc2Cl)s1", "inhibition": "-6.84% (inactive)"}
{"smiles": "O=C1OC(c2ccc(Cl)cc2)=N/C1=C\\c1cccnc1", "inhibition": "-6.03% (inactive)"}
{"smiles": "CN1/C(=c2/s/c(=C3/C(=O)N(c4ccccc4)NC3=Nc3ccccc3)n(C)c2=O)C(C)(C)c2ccccc21", "inhibition": "15.8% (inactive)"}
{"smiles": "CC(=O)NNc1cc(=O)c2c(=O)n(C)c(=O)n(C)c2[nH]1", "inhibition": "1.01% (inactive)"}
{"smiles": "CC(C)Oc1ccc(C(=O)NC(C)(C)CO)cc1", "inhibition": "1.84% (inactive)"}
{"smiles": "Cc1cccc(-n2cnc(C(=O)Nc3cccnc3)c2)n1", "inhibition": "9.43% (inactive)"}
{"smiles": "COc1cccc(/C=N\\Nc2nncc(-c3ccccc3)n2)c1", "inhibition": "2.99% (inactive)"}
{"smiles": "NC(=O)C1CCN(C(=O)c2ccc(C(F)(F)F)cc2)CC1", "inhibition": "-5.95% (inactive)"}
{"smiles": "CC(=O)Oc1ccc(NC(=O)CCC2CCCCC2)c(C(=O)O)c1", "inhibition": "-1.44% (inactive)"}
{"smiles": "Cc1ccccc1NC(=S)Nc1cccc([N+](=O)[O-])c1", "inhibition": "2.56% (inactive)"}
{"smiles": "c1ccc(-c2nccc(-c3ccc(-n4cnc5ccccc54)cc3)n2)nc1", "inhibition": "100% (active)"}
{"smiles": "CN1CCN(Cc2c(O)ccc3c2oc(=O)c2ccccc23)CC1", "inhibition": "-4.24% (inactive)"}
{"smiles": "CCN1CCN(C(=O)C2(NC(=O)Nc3cccc(F)c3)CCCCC2)CC1", "inhibition": "-5.76% (inactive)"}
{"smiles": "Fc1ccc(Br)cc1/C=N/n1cnnc1", "inhibition": "-9.95% (inactive)"}
{"smiles": "CC1CCN(CC(=O)c2c[nH]c3ccccc23)CC1", "inhibition": "-3.18% (inactive)"}
{"smiles": "CC(C)OC(=O)CN1C(=O)c2ccccc2C1=O", "inhibition": "-7.81% (inactive)"}
{"smiles": "Cc1cc(C)n2nc(C(=O)NC(C)(C)C)nc2n1", "inhibition": "-8.47% (inactive)"}
{"smiles": "Cc1ccc2nc(SC(C)C(=O)NCc3ccco3)[nH]c2c1", "note": "(configuration not stated)", "inhibition": "4.88% (inactive)"}
{"smiles": "Cc1cccc(CSc2nnc(NC(=O)CSc3nnc(C)s3)s2)c1", "inhibition": "4.19% (inactive)"}
{"smiles": "Cc1ccc2[nH]c3c(=O)n(Cc4ccccn4)cnc3c2c1", "inhibition": "3.97% (inactive)"}
{"smiles": "COCCCn1c(SCC(=O)Nc2ccccc2)nnc1-c1ccncc1", "inhibition": "-5.35% (inactive)"}
{"smiles": "CC(C)C(c1nnnn1CCc1ccccc1)N1CCN(C(=O)c2ccco2)CC1", "note": "(configuration not stated)", "inhibition": "-0.73% (inactive)"}
{"smiles": "CCN(CC)Cc1cc(C(C)=O)ccc1O", "inhibition": "-4.35% (inactive)"}
{"smiles": "CCCCNC(=O)CSc1nc2ccc(NC(=O)CSc3nnc(COc4ccccc4C)n3C)cc2s1", "inhibition": "1.88% (inactive)"}
{"smiles": "CCCC(C)n1[nH]c(=O)c2c(C)cc(C)nc21", "note": "(configuration not stated)", "inhibition": "0.53% (inactive)"}
{"smiles": "O=C(COc1ccc(/C=N/NS(=O)(=O)c2ccccc2)cc1)NCCc1ccccc1", "inhibition": "5.78% (inactive)"}
{"smiles": "CCOc1ccc2nc(SC(CC)C(=O)Nc3cc(C)on3)sc2c1", "note": "(configuration not stated)", "inhibition": "-0.74% (inactive)"}
{"smiles": "CCOC(=O)C1=C(CNC2CCCCC2)NC(=O)NC1c1cc(C)ccc1C", "note": "(configuration not stated)", "inhibition": "-5.92% (inactive)"}
{"smiles": "O=C(Nc1ccc(-n2ccnc2P(=O)(O)c2ccccc2)cc1)c1ccccc1Br", "inhibition": "4.42% (inactive)"}
{"smiles": "C/C(=N\\NC(=O)c1ccccc1C)c1ccc(N2CCOCC2)cc1", "inhibition": "0.87% (inactive)"}
{"smiles": "COC(=O)/C=C/C(=O)NCc1ccco1", "inhibition": "25.1% (inactive)"}
{"smiles": "N=c1c2c3c(sc2nc2n1CCCCC2)CCCC3", "inhibition": "-6.19% (inactive)"}
{"smiles": "COc1cccc(-c2cc(C(=O)N/N=C/c3ccc(OC)c(COC(C)=O)c3)c3ccccc3n2)c1", "inhibition": "9.16% (inactive)"}
{"smiles": "CCN(CC)CCN1C(=O)C(=O)/C(=C(/O)c2ccccc2)C1c1ccccc1F", "note": "(configuration not stated)", "inhibition": "3.66% (inactive)"}
{"smiles": "Cc1cccc(C(=O)N2CCCN(C(=O)c3cccc(C)c3)CC2)c1", "inhibition": "4.29% (inactive)"}
{"smiles": "Cc1nnc(SCc2nc3ccccc3nc2C)s1", "inhibition": "-10.2% (inactive)"}
{"smiles": "Cc1cc(=O)n2c3c(cccc13)CCC2", "inhibition": "-4.67% (inactive)"}
{"smiles": "CCOC(=O)C(=CNc1cccc(C)n1)C(=O)OCC", "inhibition": "-3.58% (inactive)"}
{"smiles": "Cc1ccsc1/C=C1\\SC(N2CCOCC2)=NC1=O", "inhibition": "-5.58% (inactive)"}
{"smiles": "COCCNc1nc(-n2nc(C)cc2C)nc2sc3c(c12)CCCC3", "inhibition": "52.7% (active)"}
{"smiles": "CCC(=O)NC(Nc1nc2ccc(C)cc2s1)(C(=O)OC)C(F)(F)F", "note": "(configuration not stated)", "inhibition": "-8.44% (inactive)"}
{"smiles": "Cc1c(Cl)c([N+](=O)[O-])nn1Cc1ccc(C(=O)N/N=C\\c2cc(Cl)ccc2O)o1", "inhibition": "31% (active)"}
{"smiles": "Cc1ccc(C(=O)Nc2c(C#N)c(C)c(C)n2Cc2ccccc2)cc1", "inhibition": "-5.83% (inactive)"}
{"smiles": "O=C1Nc2ccc(Br)cc2/C1=N/N=C/C1=C(N2CCOCC2)C(=C\\c2ccccc2)/CC1", "inhibition": "30.1% (active)"}
{"smiles": "CCCCOC(=O)Cn1c(=O)n(CC(=O)OCCCC)c2cc(C)ccc21", "inhibition": "6.83% (inactive)"}
